Test results from PubChem BioAssay AID588774 (The Scripps Research Institute Molecular Screening Center, 2011).
Activity calls are given as the source filed them.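 The calls were made as follows: active = target enzyme inhibited at least 50% at a set dose, and selective over every off-target enzyme by a set factor; inactive = weaker inhibition or too little selectivity.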

Key:
[1] = pPAFAH inhibition and serine hydrolase selectivity, SAR follow-up, selectivity assay for pPAFAH inhibitor project, biochemical, gel-based, FP-Rh fluorescence, complex proteome, SAR compounds (AID 588774); conditions: gel-based competitive ABPP, MW 32 kDa, anti-targets inhibited, at 10 µM;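 as to inhibition: 0% = DMSO-only band intensity and 100% = blank gel background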
MW 32 kDa = experiment: as above; conditions: gel-based competitive ABPP, at 10 µM, stronger effect = higher value

## Cc1cc(N2CCN(C(=O)Oc3ccc(-c4ccc(Br)cc4)cc3)CC2)c2ccccc2n1
[1]
  anti-target count: 0
MW 32 kDa
  inhibition: 0% (inactive)

## Cc1cc(N2CCN(C(=O)Oc3ccc(C4CCCC4)cc3)CC2)c2ccccc2n1
[1]
  anti-target count: 0
MW 32 kDa
  inhibition: 0% (inactive)

## Cc1cc(N2CCN(C(=O)Oc3ccc(-c4ccccc4)cc3)CC2)c2ccccc2n1
[1]
  anti-target count: 0
MW 32 kDa
  inhibition: 0% (inactive)

## O=C(Oc1noc2cc(Cl)ccc12)N1CCOCC1
[1]
  anti-target count: 3
MW 32 kDa
  inhibition: 30% (inactive)

## COc1ccc(-c2cnn(C(=O)N3CCN(c4cc(C)nc5ccccc45)CC3)n2)cc1
[1]
  anti-target count: 8
MW 32 kDa
  inhibition: 67% (inactive)

## Cc1cc(N2CCN(C(=O)n3ncc(-c4ccc(Cl)c(Cl)c4)n3)CC2)c2ccccc2n1
[1]
  anti-target count: 8
MW 32 kDa
  inhibition: 50% (inactive)

## Cc1cc(N2CCN(C(=O)Oc3ccc(C(F)(F)F)cc3)CC2)c2ccccc2n1
[1]
  anti-target count: 1
MW 32 kDa
  inhibition: 0% (inactive)

## Cc1cc(N2CCN(C(=O)n3ncc(-c4ccc(OC(F)(F)F)cc4)n3)CC2)c2ccccc2n1
[1]
  anti-target count: 9
MW 32 kDa
  inhibition: 87% (inactive)

## Cc1cc(N2CCN(C(=O)n3ncc(-c4ccccc4)n3)CC2)c2ccccc2n1
[1]
  anti-target count: 9
MW 32 kDa
  inhibition: 72% (inactive)

## O=C(N1CCOCC1)n1oc2cc(Cl)ccc2c1=O
[1]
  anti-target count: 6
MW 32 kDa
  inhibition: 39% (inactive)

## O=C(Oc1noc2cc(Cl)ccc12)N1CCCCC1
[1]
  anti-target count: 2
MW 32 kDa
  inhibition: 0% (inactive)

## Cc1cc(N2CCN(C(=O)Oc3ccc(-n4cccc4)cc3)CC2)c2ccccc2n1
[1]
  anti-target count: 0
MW 32 kDa
  inhibition: 0% (inactive)

## Cc1cc(N2CCN(C(=O)n3ncc(-c4ccc([N+](=O)[O-])cc4)n3)CC2)c2ccccc2n1
[1]
  anti-target count: 9
MW 32 kDa
  inhibition: 85% (inactive)

## Cc1cc(N2CCN(C(=O)Oc3ccc([N+](=O)[O-])cc3)CC2)c2ccccc2n1
[1]
  anti-target count: 2
MW 32 kDa
  inhibition: 0% (inactive)

## Cc1cc(N2CCN(C(=O)Oc3ccc(C4CCCCC4)cc3)CC2)c2ccccc2n1
[1]
  anti-target count: 0
MW 32 kDa
  inhibition: 0% (inactive)

## Cc1cc(N2CCN(C(=O)Oc3noc4cc(Cl)ccc34)CC2)c2ccccc2n1
[1]
  anti-target count: 4
MW 32 kDa
  inhibition: 0% (inactive)

## Cc1cc(N2CCN(C(=O)n3oc4cc(Cl)ccc4c3=O)CC2)c2ccccc2n1
[1]
  anti-target count: 3
MW 32 kDa
  inhibition: 0% (inactive)
